This is a sample that favours compounds with a hit; in the whole collection about 6.2% have one here.
AI-2 QS mod – Vibrio harveyi AI-2 quorum sensing modulation. Vibrio harveyi JMH597 AI-2 luminescence/OD600 ratio, 9 h; hits give low values; strain lacks LuxN and CqsS sensors; 0 = neutral-control median. activity change, % at 7.5 µM. hit rate 0.4% among 300,000; in the data active = activity change below about -75%, passing the limit was not always enough; inconclusive = no clear call, values can overlap the other calls;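 also: luminescence divided by OD600 gain over 9 h not by final OD600 alone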
H9c2 protect – myocardial damage modulation in H9c2 cells. H9c2 cardiomyocytes, H2O2 injury protection, ATPLite, 2 h. protection from H2O2 cell death, % at 20 µM. hit rate 0.63% among 360,000;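 active = compounds giving at least 50% protection of heart cells from peroxide-induced death in the single-dose screen, raw or plate-pattern-corrected value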;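 also: 0% = DMSO wells with peroxide and 100% = DMSO wells without peroxide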
Mot1-301 SUMO – blocks SUMOylation pathway, rescuing yeast Mot1-301 growth. S. cerevisiae Mot1-301 growth rescue, ATP luminescence, 38.5C; percent above DMSO median, 100 means doubled. growth rescue, % at 18.8 µM. hit rate 1% among 320,000. AID 2716;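 active = every valid replicate shows activation above 250% relative to neutral control wells; inactive = the rest, any valid replicate at or below 250%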;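 also: OY570 slx delta 5 strain wells were the positive control but not used for scaling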
AHR activator – human AHR activation. P35869. AHR-responsive luciferase reporter cells, luminescence. activation, % at 5 µM. hit rate 2.5% among 320,000. AID 2796; in the data active = activation above about 47%;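 also: 0% = vehicle wells and 100% = reference agonist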
Target sequence (P35869 whole entry, looked up): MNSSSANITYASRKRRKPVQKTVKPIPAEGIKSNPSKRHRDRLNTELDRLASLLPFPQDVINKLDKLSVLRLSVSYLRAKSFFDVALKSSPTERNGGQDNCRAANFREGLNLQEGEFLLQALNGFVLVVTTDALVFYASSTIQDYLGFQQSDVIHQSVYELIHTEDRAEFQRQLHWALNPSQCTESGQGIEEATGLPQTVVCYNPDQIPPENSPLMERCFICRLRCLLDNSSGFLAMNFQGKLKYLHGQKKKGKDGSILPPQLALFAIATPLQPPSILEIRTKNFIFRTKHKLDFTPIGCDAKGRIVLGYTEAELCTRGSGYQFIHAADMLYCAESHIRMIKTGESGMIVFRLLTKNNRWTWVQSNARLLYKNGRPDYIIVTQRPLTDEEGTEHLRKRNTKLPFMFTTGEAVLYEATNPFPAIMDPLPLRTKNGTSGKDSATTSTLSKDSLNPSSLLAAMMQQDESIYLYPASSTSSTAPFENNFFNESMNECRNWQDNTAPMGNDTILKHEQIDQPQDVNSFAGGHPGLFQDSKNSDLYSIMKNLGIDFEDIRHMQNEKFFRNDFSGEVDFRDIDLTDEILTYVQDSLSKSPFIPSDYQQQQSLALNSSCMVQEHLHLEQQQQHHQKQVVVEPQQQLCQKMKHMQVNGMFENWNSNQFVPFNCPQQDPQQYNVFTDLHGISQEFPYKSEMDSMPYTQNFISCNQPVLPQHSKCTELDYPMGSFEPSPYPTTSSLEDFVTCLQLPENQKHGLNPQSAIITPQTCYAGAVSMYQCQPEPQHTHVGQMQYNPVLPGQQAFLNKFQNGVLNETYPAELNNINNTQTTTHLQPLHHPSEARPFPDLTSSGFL
NTR1 agonist – activates human neurotensin receptor 1; hit rate 0.17% among 330,000; NTR1-U2OS beta-arrestin-GFP spot imaging, agonist mode; activation, % at 20 µM;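 active = activation at or above 40% of the spot to cytoplasm intensity ratio, with at least 20 cells analyzed; inconclusive = wells under 20 cells, flagged as cytotoxic or low count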;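 also: 0% = DMSO without peptide and 100% = 100 nM NTR1 peptide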
GRIN3A LBD mod – modulators (binders) of human NR3A ligand-binding domain | Tm shift relative to glycine control, % at 25 µM | NR3A LBD differential scanning fluorimetry, Tm shift; 0% = protein alone, 100% = glycine-bound protein | hit rate 2.5% among 340,000;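 active = melting temperature shift of at least 10% of the positive control shift, at one fixed dose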
JMH597 growth rt – retest: blocks Vibrio harveyi JMH597 growth; AID 2726; OD600 absorbance, 9 h; lacks LuxN and CqsS sensors; hit rate 1% among 750; shares compounds with AI-2 QS mod; growth inhibition, % at 7.5 µM;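 active = every replicate shows growth inhibition above 50%; inconclusive = at least half, but not all, replicates pass that cutoff; inactive = fewer than half of replicates pass it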
BB721 const-QS lum – retest counter-screen: lowers luminescence of constitutive-QS Vibrio harveyi BB721 | shares compounds with AI-2 QS mod | 9 h | inhibition, % at 7.5 µM | hit rate 95% among 750 | AID 2727;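 active = inhibition above about 80% in every replicate, not just on average, limit read from the data; inconclusive = at least half of replicates past the limit, but not all; inactive = fewer than half of replicates past the limit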
BB721 growth – retest: blocks Vibrio harveyi BB721 growth; shares compounds with AI-2 QS mod; OD600 absorbance, 9 h; growth inhibition, % at 7.5 µM; hit rate 3% among 750;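 active = every replicate shows growth inhibition above 50%; inconclusive = at least half but not all replicates above 50% inhibition; inactive = under half of replicates above 50% inhibition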
AI-2 QS JMH597 – Vibrio harveyi AI-2 signaling luminescence modulation – JMH597 strain, confirmation | shares compounds with AI-2 QS mod | Vibrio harveyi JMH597 AI-2 quorum sensing luminescence, 9 h; luxN and CqsS knockout, AI-2 only | inhibition, % at 7.5 µM | hit rate 97% among 750;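 active = every replicate shows more than 75% inhibition of signal versus neutral control wells; inconclusive = half to three quarters of replicates exceed 75% inhibition; inactive = fewer than half of replicates exceed 75% inhibition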
Numbers without * were called inactive.

Screening N#Cc1nc(-c2ccc(F)cc2)oc1NCc1cccc2c1OCO2 returned AI-2 QS mod inconclusive, H9c2 protect -21, Mot1-301 SUMO -19, AHR activator 25, NTR1 agonist 8, GRIN3A LBD mod -10, JMH597 growth rt 3, BB721 const-QS lum 89*, BB721 growth -10 and AI-2 QS JMH597 93*.
S=C(NCCCCN(Cc1ccc(Cl)cc1)c1ccc(Br)cn1)NCCCc1cnc[nH]1 was read as H9c2 protect -3.
For O=C(Cn1[nH]c(=O)c2ccccc2c1=O)OCC(=O)c1ccc(F)cc1 the results were H9c2 protect 31, Mot1-301 SUMO -27, AHR activator 1 and NTR1 agonist 0.
`O=C(N/N=C/c1ccc(OCc2ccccc2)cc1)c1ccncc1` gave AI-2 QS mod 4, H9c2 protect -1, Mot1-301 SUMO -25, AHR activator 4, NTR1 agonist -1 and GRIN3A LBD mod 5.
COc1ccc(Cc2nc(-c3ccc(Cl)cc3)no2)cc1 was read as AI-2 QS mod -88*, H9c2 protect -6, Mot1-301 SUMO 19, AHR activator 11, NTR1 agonist 2, GRIN3A LBD mod 6, JMH597 growth rt 10, BB721 const-QS lum 97*, BB721 growth -5 and AI-2 QS JMH597 98*.
For O=C(NCc1nc(-c2ccccc2)no1)c1ccc(Br)o1 the results were AI-2 QS mod -95*, H9c2 protect -8, Mot1-301 SUMO 19, AHR activator 5, NTR1 agonist 1, GRIN3A LBD mod 0, JMH597 growth rt -24, BB721 const-QS lum 98*, BB721 growth -28 and AI-2 QS JMH597 99*.
For O=S(=O)(c1ccc2ccccc2c1)N1CCN(C(=S)Nc2ccccc2F)CC1 the results were AI-2 QS mod -97*, H9c2 protect -4, Mot1-301 SUMO -5, AHR activator 4, NTR1 agonist 2, GRIN3A LBD mod -4, JMH597 growth rt 25, BB721 const-QS lum 100*, BB721 growth -25 and AI-2 QS JMH597 100*.
Screening O=C(CNC(=O)c1cccc(Br)c1)N/N=C/c1cccs1 returned AI-2 QS mod -83*, H9c2 protect -1, Mot1-301 SUMO -3, AHR activator -3, NTR1 agonist 0, GRIN3A LBD mod -1, JMH597 growth rt -30, BB721 const-QS lum 91*, BB721 growth -18 and AI-2 QS JMH597 91*.
For O=C(Cc1ccsc1)Nc1ccc(S(=O)(=O)C(F)F)cc1 the results were AI-2 QS mod -87*, H9c2 protect -4, Mot1-301 SUMO 4, AHR activator 6, NTR1 agonist 4, GRIN3A LBD mod 0, JMH597 growth rt 19, BB721 const-QS lum 97*, BB721 growth -17 and AI-2 QS JMH597 100*.
CN(C)c1ccc(C(=O)N2CCCC(N3CCN(Cc4ccc5c(c4)OCO5)CC3)C2)cc1 (centres undefined) was read as AI-2 QS mod 29, H9c2 protect 1, Mot1-301 SUMO 0, NTR1 agonist -1 and GRIN3A LBD mod 5.
`Cc1ccc(OCCC(=O)Nc2ccc(F)c(Cl)c2)cc1` gave AI-2 QS mod -78*, H9c2 protect -4, Mot1-301 SUMO 15, AHR activator -5, NTR1 agonist 1, GRIN3A LBD mod -2, JMH597 growth rt -3, BB721 const-QS lum 68, BB721 growth 6 and AI-2 QS JMH597 inconclusive.
`C=C(C)CSc1nc2ncc(Cl)cc2[nH]1` gave AI-2 QS mod 10, H9c2 protect 1, Mot1-301 SUMO 21, AHR activator 14, NTR1 agonist 2 and GRIN3A LBD mod -1.
For Cc1ccc(C(NC(=O)C(C)C)c2cc([N+](=O)[O-])c3cccnc3c2O)cc1 (centres undefined) the results were AI-2 QS mod 34, H9c2 protect 51*, Mot1-301 SUMO -12, AHR activator 18, NTR1 agonist 1 and GRIN3A LBD mod -7.
COc1ccc(NC(=O)CC2C(=O)Nc3ccccc3N2CC(=O)N2CCCC2)cc1 (centres undefined) was read as H9c2 protect -3, Mot1-301 SUMO 5, AHR activator 74*, NTR1 agonist 0 and GRIN3A LBD mod 2.
Screening Cn1c(N)c(C(C[N+](=O)[O-])c2c(F)cccc2Cl)c(=O)n(C)c1=O (centres undefined) returned AI-2 QS mod 14, H9c2 protect 1, Mot1-301 SUMO 38, AHR activator 1, NTR1 agonist 1 and GRIN3A LBD mod 1.
`Cc1ccc(/C=N/Nc2ccc(C(=O)O)cc2)o1` gave AI-2 QS mod -91*, H9c2 protect 0, Mot1-301 SUMO -8, AHR activator 9, NTR1 agonist 0, GRIN3A LBD mod 2, JMH597 growth rt 4, BB721 const-QS lum 97*, BB721 growth 22 and AI-2 QS JMH597 98*.
For CCOC(=O)C1CCCN(S(=O)(=O)c2cccs2)C1 (centres undefined) the results were AI-2 QS mod inconclusive, H9c2 protect -2, Mot1-301 SUMO 414, AHR activator -2, NTR1 agonist 0, GRIN3A LBD mod 0, JMH597 growth rt 17, BB721 const-QS lum 99*, BB721 growth -18 and AI-2 QS JMH597 100*.
O=C(COC(=O)c1cc(S(=O)(=O)N2CCOCC2)ccc1Cl)NCc1ccccc1 was read as H9c2 protect 0, Mot1-301 SUMO 6, AHR activator 1, NTR1 agonist -2 and GRIN3A LBD mod 2.
CCN1C(=O)/C(=C2\SC(=S)N(NC(=O)c3ccccc3O)C2=O)c2ccccc21 was read as AI-2 QS mod 20, H9c2 protect 2, Mot1-301 SUMO -25, AHR activator 8, NTR1 agonist 2 and GRIN3A LBD mod 14*.
Screening COCCNc1nc(Nc2ccc(C(=O)OC)cc2)c2sccc2n1 returned H9c2 protect 18.

Bioassay records deposited in PubChem by several laboratories.
